For some of these results: Entries with a potency or affinity are not part of this list.
Key:
Parameters in all cases: scale not given: direction of the effect not stated beside the values
[1] = target: Protein translocase subunit SecA (Escherichia coli (strain K12)) (UniProt P10408); assay: Assay to Identify E. coli SecA ATPase Inhibitors; assay type: functional; conditions: 30 µM
[2] = target: T1, Ubiquitin-activating enzyme e1, putative (Leishmania donovani (strain BPK282A1)) (UniProt E9BSI1); assay: Leishmania donovani Ubiquitin Activating Enzyme (LdE1); assay type: functional; conditions: 30 µM
T1 sequence (whole entry): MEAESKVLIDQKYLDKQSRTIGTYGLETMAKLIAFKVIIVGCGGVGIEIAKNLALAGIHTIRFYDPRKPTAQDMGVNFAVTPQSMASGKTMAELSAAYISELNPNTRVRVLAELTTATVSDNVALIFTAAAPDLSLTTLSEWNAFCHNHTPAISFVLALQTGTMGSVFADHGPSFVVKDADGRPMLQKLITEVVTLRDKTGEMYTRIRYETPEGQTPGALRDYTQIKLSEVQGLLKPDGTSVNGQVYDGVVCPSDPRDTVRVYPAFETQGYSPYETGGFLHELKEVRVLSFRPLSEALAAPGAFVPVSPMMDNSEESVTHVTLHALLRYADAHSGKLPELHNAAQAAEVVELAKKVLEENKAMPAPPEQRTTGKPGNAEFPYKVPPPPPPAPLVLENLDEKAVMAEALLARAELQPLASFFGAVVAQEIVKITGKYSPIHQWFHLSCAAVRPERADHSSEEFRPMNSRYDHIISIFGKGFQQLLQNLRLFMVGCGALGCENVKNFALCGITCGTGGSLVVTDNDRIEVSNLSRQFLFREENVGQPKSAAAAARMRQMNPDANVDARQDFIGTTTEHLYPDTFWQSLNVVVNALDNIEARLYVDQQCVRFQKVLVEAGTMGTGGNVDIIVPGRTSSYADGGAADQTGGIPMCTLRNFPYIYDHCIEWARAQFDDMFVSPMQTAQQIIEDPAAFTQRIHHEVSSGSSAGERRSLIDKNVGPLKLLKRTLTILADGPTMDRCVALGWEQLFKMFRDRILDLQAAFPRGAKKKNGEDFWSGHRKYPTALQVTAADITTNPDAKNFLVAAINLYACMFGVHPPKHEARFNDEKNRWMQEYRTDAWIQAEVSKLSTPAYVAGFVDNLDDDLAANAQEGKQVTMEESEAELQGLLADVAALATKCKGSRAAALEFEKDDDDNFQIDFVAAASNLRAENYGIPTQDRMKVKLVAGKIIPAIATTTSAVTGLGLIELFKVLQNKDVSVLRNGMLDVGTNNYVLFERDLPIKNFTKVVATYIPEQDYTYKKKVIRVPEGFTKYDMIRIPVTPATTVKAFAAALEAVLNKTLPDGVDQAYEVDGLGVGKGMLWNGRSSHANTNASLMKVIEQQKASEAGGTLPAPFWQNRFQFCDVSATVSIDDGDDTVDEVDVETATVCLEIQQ

[3] = target: AMP-activated protein kinase, AMPK (Homo sapiens) (UniProt P54646+O43741+P54619+Q9UGJ0+Q9Y478+Q13131+Q9UGI9); assay: AMP-dependent Kinase enzyme assay. An in vitro enzyme assay that detects ADP turnover that is directly proportional to AMPK activity. This uses naive AMPK that is activated during the assay with MK-8722; assay type: functional; conditions: 30 µM
[4] = target: Sialic acid-binding Ig-like lectin 9 (Homo sapiens) (UniProt Q9Y336); assay: Hs-Siglec9 ALPHAscreen SOP 20170721; conditions: 10 µM
Sequence of Sialic acid-binding Ig-like lectin 9 (Homo sapiens) (Q9Y336 whole entry): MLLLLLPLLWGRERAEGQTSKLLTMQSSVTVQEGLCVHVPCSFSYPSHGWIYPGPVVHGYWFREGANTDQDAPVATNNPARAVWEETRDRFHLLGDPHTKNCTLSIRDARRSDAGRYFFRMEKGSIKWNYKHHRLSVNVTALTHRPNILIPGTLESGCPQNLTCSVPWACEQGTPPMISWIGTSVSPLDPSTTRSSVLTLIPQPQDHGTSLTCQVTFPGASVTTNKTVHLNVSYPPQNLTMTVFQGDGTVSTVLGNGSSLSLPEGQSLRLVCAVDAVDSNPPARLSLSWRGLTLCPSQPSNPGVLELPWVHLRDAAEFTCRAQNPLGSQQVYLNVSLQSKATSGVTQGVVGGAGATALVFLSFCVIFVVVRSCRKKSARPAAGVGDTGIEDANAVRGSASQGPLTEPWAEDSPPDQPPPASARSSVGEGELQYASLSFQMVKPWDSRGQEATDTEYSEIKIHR

Trypanosoma cruzi = assay: Trypanosoma cruzi phosphomannomutase and mannose-1-phosphate guanylyltransferase assay; assay type: functional; conditions: 10 µM
[5] = target: T2, Arginase-2, mitochondrial (Homo sapiens) (UniProt P78540); assay: in vitro enzyme assay to detect the production of urea directly proportional to the activity of Arginase II; assay type: functional; conditions: 33.3 µM; note: in the data most compounds retested in dose-response had high values
T2 sequence (whole entry): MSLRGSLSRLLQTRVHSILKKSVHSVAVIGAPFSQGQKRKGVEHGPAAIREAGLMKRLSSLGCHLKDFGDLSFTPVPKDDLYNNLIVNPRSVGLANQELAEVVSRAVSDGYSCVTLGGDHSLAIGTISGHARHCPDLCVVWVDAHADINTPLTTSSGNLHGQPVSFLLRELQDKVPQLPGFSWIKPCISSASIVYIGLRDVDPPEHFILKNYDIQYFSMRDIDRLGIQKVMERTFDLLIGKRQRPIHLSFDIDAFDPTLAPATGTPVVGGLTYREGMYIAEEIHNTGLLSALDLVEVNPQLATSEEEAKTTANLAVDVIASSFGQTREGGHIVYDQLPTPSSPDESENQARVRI

[6] = target: T3, Proteasome subunit beta (Trypanosoma cruzi) (UniProt O96673); assay: Trypanosoma cruzi proteasome chymotrypsin-like activity (TcProtChymo) assay.; note: in the data most compounds retested in dose-response had high values; assay type: functional; conditions: 9.37 µM
T3 sequence (whole entry): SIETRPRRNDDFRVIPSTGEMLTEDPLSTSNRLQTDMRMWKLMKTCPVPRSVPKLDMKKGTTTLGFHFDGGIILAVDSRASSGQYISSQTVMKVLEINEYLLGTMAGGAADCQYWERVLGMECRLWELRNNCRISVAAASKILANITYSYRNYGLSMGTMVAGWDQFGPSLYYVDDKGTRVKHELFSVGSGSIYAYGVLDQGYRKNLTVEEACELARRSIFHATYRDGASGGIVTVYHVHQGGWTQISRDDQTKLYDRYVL

Homo sapiens = species on record: Homo sapiens; assay: To identify inhibition of the IFN signalling (Jak-Stat) pathway via expression of an eGFP reporter gene under the control of an IFN-stimulated response element (ISRE) containing MxA promoter.; assay type: functional; conditions: 30 µM
[7] = target: T4, Tyrosyl-tRNA synthetase, putative (Trypanosoma cruzi (strain CL Brener)) (UniProt Q4DSP6); assay: Trypanosoma cruzi tyrosyl tRNA synthetase (TcYRS) _High Tyrosine SOP; assay type: functional; conditions: 30 µM; note: in the data most compounds retested in dose-response had high values
T4 sequence (whole entry): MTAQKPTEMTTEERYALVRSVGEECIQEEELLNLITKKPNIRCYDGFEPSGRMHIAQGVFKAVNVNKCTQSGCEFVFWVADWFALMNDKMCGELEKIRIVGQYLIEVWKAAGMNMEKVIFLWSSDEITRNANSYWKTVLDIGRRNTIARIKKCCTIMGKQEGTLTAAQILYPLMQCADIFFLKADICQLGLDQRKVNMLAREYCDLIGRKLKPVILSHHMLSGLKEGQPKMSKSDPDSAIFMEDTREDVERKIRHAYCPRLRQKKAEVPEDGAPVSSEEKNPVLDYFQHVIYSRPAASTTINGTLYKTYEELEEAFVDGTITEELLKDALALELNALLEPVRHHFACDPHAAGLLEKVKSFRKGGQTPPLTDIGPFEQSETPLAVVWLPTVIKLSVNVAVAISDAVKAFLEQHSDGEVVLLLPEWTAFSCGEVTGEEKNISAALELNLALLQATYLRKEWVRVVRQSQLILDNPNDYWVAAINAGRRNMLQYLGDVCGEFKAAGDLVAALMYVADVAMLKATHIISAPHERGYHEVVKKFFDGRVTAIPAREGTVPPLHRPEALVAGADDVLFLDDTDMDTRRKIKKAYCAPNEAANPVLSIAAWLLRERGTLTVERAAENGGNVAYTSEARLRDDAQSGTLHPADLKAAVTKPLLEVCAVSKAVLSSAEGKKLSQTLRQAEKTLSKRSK

[8] = target: T4, Tyrosyl-tRNA synthetase, putative (Trypanosoma cruzi (strain CL Brener)); assay: Trypanosoma cruzi tyrosyl tRNA synthetase (TcYRS) SOP; assay type: functional; conditions: 30 µM
[9] = target: Chromo domain-containing protein 1 (Saccharomyces cerevisiae (strain ATCC 204508 / S288c) (Baker's yeast)) (UniProt P32657); assay: ScCHD-1 Enzyme Inhibition Assay; assay type: functional; conditions: 30 µM; note: in the data most compounds retested in dose-response had high values
Sequence of Chromo domain-containing protein 1 (Saccharomyces cerevisiae (strain ATCC 204508 / S288c) (Baker's yeast)) (P32657 whole entry, the tested form may be a part): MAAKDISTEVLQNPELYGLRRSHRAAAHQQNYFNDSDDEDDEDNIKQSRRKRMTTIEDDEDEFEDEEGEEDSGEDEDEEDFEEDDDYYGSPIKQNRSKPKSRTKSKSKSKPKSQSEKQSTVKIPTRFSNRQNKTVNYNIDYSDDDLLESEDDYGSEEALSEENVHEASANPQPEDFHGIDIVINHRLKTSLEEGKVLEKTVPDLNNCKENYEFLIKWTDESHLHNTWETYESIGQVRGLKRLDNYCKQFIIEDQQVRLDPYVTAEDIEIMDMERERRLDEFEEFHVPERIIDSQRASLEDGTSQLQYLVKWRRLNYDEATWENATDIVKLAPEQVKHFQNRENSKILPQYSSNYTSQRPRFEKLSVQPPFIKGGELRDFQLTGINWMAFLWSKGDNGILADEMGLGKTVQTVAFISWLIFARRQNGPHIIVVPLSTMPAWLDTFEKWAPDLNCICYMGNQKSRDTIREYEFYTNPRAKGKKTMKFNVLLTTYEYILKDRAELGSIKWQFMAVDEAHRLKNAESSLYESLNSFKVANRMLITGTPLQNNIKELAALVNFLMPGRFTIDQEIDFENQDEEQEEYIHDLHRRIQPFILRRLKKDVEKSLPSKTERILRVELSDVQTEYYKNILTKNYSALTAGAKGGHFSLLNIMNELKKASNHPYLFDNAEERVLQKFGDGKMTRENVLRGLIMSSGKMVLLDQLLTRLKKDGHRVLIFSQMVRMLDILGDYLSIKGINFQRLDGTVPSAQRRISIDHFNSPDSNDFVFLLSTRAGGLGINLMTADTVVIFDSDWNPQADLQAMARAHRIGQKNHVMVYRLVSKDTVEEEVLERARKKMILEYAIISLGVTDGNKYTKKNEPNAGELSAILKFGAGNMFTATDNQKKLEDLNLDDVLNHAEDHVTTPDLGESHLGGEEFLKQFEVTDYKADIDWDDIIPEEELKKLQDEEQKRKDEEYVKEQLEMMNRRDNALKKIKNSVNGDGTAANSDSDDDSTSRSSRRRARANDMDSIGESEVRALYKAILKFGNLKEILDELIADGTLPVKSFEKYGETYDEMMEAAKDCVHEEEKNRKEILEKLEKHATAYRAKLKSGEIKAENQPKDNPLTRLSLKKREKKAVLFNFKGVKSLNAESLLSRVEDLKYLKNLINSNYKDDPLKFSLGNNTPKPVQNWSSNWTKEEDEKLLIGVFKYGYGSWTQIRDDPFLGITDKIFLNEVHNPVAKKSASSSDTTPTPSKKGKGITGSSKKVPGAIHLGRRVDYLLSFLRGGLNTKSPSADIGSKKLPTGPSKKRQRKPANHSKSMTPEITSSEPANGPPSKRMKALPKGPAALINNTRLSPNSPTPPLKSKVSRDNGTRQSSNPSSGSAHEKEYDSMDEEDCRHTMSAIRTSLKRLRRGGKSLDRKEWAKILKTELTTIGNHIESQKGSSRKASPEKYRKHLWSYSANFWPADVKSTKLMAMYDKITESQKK

Sequence of Protein translocase subunit SecA (Escherichia coli (strain K12)) (P10408 whole entry): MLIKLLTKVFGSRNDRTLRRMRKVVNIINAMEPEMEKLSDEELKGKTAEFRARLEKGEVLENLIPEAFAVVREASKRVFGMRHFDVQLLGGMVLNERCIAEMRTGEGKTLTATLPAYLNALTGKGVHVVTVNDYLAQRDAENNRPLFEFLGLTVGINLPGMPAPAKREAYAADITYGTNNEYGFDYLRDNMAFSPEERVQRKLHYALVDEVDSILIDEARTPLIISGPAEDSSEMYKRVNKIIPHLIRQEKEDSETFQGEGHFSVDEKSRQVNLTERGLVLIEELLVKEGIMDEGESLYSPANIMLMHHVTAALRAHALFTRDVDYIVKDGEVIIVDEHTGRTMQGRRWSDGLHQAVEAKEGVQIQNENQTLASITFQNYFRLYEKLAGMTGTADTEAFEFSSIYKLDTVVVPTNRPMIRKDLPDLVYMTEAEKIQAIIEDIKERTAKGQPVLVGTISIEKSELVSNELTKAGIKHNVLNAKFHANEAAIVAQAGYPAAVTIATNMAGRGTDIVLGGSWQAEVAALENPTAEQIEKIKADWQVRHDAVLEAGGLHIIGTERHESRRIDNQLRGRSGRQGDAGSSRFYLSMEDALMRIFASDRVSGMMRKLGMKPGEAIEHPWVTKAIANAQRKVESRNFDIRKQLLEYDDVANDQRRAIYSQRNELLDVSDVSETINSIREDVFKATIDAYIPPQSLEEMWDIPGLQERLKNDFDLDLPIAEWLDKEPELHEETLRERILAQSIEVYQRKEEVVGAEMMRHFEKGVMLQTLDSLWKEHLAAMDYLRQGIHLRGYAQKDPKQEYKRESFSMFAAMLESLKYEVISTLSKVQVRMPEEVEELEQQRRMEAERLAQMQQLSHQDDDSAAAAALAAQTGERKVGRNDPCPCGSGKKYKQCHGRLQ

Row | SMILES | Percent Effect [1] [%] | Percent Effect [2] [%] | Percent Effect [3] [%] | Percent Effect [4] [%] | Percent Effect (Trypanosoma cruzi) [%] | Percent Effect [5] [%] | Percent Effect [6] [%] | Percent Effect (Homo sapiens) [%] | Percent Effect [7] [%] | Percent Effect [8] [%] | Percent Effect [9] [%]
1 | CCc1cnc(CN2CCCC2c2noc(C3CC3)n2)o1 (stereo unspecified) | -2.28 | 10.8 | -15.2 | -4.49 | 5.94 | -18.4 | 23.6 | 25.5 | 9.36 | 18.5 | -9.7
2 | CCc1noc(C(C)N(C)CC(=O)Nc2ccc(C)cc2)n1 (stereo unspecified) | -4.41 | 0 | 2.85 | 1.79 | -2.55 | -0.455 | -0.887 | -0.282 | -1.07 | -2.5 | 2.11
3 | Cc1cc(C(F)(F)F)nn1CC(C)C(=O)Nc1ccncc1 (stereo unspecified) | -6.4 | 6.67 | -0.198 | 8.65 | 0.786 | -2.64 | 10.9 | 19.9 | 1.06 | -12.8 | -5.12
4 | O=C(C1=CCCC1)N1C[C@H](Oc2cccnc2)[C@H]2OCCC[C@H]21 | 1.45 | 5.41 | 3.36 | -3.91 | -0.977 | -2.08 | 3.47 | 7.05 | 92.1 | 3.66 | -17.8
5 | CN(CCCC#N)C1CCCN(Cc2noc(C3CC3)n2)C1 (stereo unspecified) | -1.64 | 15.3 | -17 | 7.77 | 0.68 | 5.74 | 12.8 | -4.02 | 4.21 | 7.69 | -5.25
6 | CC(C)c1nccn1C1CCCN(C(=O)c2cnc[nH]2)C1 (stereo unspecified) | -5.4 | 10.5 | -5.59 | 16.2 | 5.32 | 0.719 | 10.1 | -0.618 | 5.42 | 16.1 | -3.38
7 | COc1ccc(CN2CCn3cc(CN4CCCCC4)nc3C2)cc1 | -4.9 | 2.6 | 1.83 | -4.04 | -0.888 | -4.52 | 10.3 | -6.42 | 3.17 | -8.97 | -2.75
8 | CN(C)C(=O)c1cnc2n1CCN(Cc1ccccc1)C2 | 1.01 | 13.3 | 6.19 | -6.07 | -7.87 | 8.62 | 15.2 | 0.000462 | 3.19 | 8.97 | -5.59
9 | CC1COCCN1Cc1nc(-c2cccs2)no1 (stereo unspecified) | -2.46 | 10.8 | 138 | -4.28 | -3.49 | -2.4 | 11.5 | 13.2 | 4.43 | 13.6 | -7.61
10 | CC(=O)NCCNC(=O)c1cnc(-c2ccccc2)nc1 | -2.95 | 2.7 | 0.346 | 11.7 | -4.59 | 4.22 | 3.35 | 0.496 | 6.45 | 11.1 | -5.21
11 | FC(F)(F)c1cccc(C2(CNCc3ccncc3)CCOCC2)c1 | -0.743 | 10.8 | -6.5 | -1.68 | -2.34 | -1.67 | 13.9 | 23.6 | 7.92 | 11 | 16.9

Reference: ChEMBL document CHEMBL3988442, “University of Dundee, Small-Polar-MMV Screening Library” (2021)
